From PubChem BioAssay
Shown are actives, neighbours in structure and some others; about 13% of the full set was active somewhere.
miR-21 act: qHTS Assay for Modulators of miRNAs and/orActivators of miR-21; HeLa miR-21 FLuc reporter, luciferase, 48 h; Potency, µM (titrated, usually from 38.3 µM), actives largely listed as activators; 340,000 tested, under 10 active;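 note: miR-21 action dims this reporter so a rising signal means less miR-21 action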
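Using DMEM plus 10% FBS, HeLa miR-21-FLuc cells are incubated with test compounds (final up to about 40uM) for 48 hours; firefly luciferase signal is then imaged following reagent-mediated lysis.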
JMJD2E inh: qHTS Assay for Inhibitors of Human Jumonji Domain Containing 2E (JMJD2E); Potency, µM (top dose mostly 57.1 µM), most hits filed as inhibitors; hit rate 1.6% among 230,000; JMJD2E catalytic domain, FDH-coupled NADH fluorescence (FDH is formaldehyde dehydrogenase); AID 2147, 2009; active = well fitted inhibition curve with a large enough effect, not every such curve was filed as active; inconclusive = small, poorly fitted or top-dose-only effect, or another doubt; inactive = no such curve, though single readings can be large or run the other way; note: nearly all actives have a fitted effect of over 50% in size
Target sequence (B2RXH2 1-337 limits assumed): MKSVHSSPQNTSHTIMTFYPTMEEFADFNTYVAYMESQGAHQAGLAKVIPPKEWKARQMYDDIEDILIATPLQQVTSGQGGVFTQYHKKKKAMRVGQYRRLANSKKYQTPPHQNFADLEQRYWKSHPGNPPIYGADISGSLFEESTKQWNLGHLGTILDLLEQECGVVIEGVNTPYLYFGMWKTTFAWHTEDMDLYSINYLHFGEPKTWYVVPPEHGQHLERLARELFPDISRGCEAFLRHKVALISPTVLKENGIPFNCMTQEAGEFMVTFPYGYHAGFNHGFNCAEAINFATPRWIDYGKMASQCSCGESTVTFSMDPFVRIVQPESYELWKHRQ
G9a inh: qHTS Assay for Inhibitors of Histone Lysine Methyltransferase G9a; hit rate 8.8% among 350,000; G9a H3K9 monomethylation, AlphaScreen, 2 h; Potency, µM (titrated, usually from 102 µM), usual class: inhibitors; Histone-lysine N-methyltransferase EHMT2 (Homo sapiens), Q96KQ7; note: nearly all actives have a fitted effect of over 75% in size
Target sequence (Q96KQ7 913-1193 limits assumed): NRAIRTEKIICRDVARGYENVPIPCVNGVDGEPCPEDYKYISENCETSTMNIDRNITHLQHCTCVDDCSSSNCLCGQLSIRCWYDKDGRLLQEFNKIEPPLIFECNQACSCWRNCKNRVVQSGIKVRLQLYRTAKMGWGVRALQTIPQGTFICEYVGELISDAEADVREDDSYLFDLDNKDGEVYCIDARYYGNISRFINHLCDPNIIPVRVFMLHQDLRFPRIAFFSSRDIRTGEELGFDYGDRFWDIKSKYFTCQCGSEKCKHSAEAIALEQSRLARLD
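G9a (20 nM) was preincubated 15 min with compound, then reacted 2 h at room temperature with 500 nM biotin-H3K9 peptide and 20 µM SAM. Monomethyl-H3K9 detected by AlphaScreen using anti-H3K9me1 antibody.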
LMNA splice mod: qHTS Assay for Modulators of Lamin A Splicing; HeLa LMNA splicing GFP/RFP minigene ratio, 48 h; Potency, µM (doses to about 46.1 µM), most hits filed as inhibitors; hit rate 0.01% among 200,000; AID 1487, 2009; active = well fitted inhibition curve with a large enough effect in the signal ratio, with a control signal flat, not every such curve was filed as active; inconclusive = small, poorly fitted or top-dose-only effect, or effect the other way, or a change in a side signal; the % refers to the signal ratio
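Read-out is the ratio of GFP to DsRed2 object intensity, acquired by 488 nm laser-scanning cytometry on HeLa lamin A-EGFP minigene reporter cells. Compound incubation 48 hrs at 37 °C in Opti-MEM with 2% FBS; DMSO 0.5% final.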
ALDH1A1 block: qHTS Assay for Inhibitors of Aldehyde Dehydrogenase 1 (ALDH1A1); hit rate 7.3% among 220,000; Aldehyde dehydrogenase 1A1 (Homo sapiens), P00352; AID 1030, 2008; Purified ALDH1A1, NADH fluorescence, propionaldehyde substrate; Potency, µM (doses to about 75.3 µM), actives largely listed as inhibitors; active = well fitted inhibition curve with a large enough effect, not every such curve was filed as active; inconclusive = small, poorly fitted or top-dose-only effect, or another doubt; inactive = no such curve, though single readings can be large or run the other way
Sfp PPTase inh: qHTS Assay for Inhibitors of Bacillus subtilis Sfp phosphopantetheinyl transferase (PPTase) | Biochemical Sfp PPTase activity, qHTS | Potency, µM, most hits filed as inhibitors | hit rate 3.5% among 310,000 | AID 1490, 2009 | 4'-phosphopantetheinyl transferase ffp (Bacillus subtilis), Q9F4F7;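 note: the enzyme is Sfp with the accession as filed and its product quenches rhodamine fluorescence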
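Buffer: 50 mM Hepes-Na pH 7.6, 10 mM MgCl2, 0.01% Nonidet P-40, 0.01% BSA. Enzyme 15 nM, pre-exposed to compound 15 min; substrates then added and fluorescence change tracked over 30 min.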
Large screens that a line does not name were inactive. Unless noted, calls come from the whole dose curve; as a rule, active = well fitted curve in the direction sought with a large enough effect; inconclusive = small, poorly fitted or top-dose-only effect, or another doubt; inactive = no such curve, though single readings can be large; an effect the other way counts as inactive or inconclusive.

O=C(NC(=S)Nc1ccc(S(=O)(=O)N2CCCCC2)cc1)c1ccc(Cl)cc1	ALDH1A1 block 0.501µM
CCOCc1[nH]c(=S)[nH]c(=O)c1Cc1ccc(OC(C)C)cc1	G9a inh 50µM, ALDH1A1 block 13µM (no result: LMNA splice mod)
CC(=O)Nc1cccc(NC(=O)Nc2ccc(C(C)=O)cc2)c1	none
COc1ccc2c(C)c(CCC(=O)NCCc3ccccc3OC)c(=O)oc2c1	none (no result: JMJD2E inh, LMNA splice mod, ALDH1A1 block, Sfp PPTase inh)
O=C(/C=C/c1ccco1)Nc1nc(-c2ccccn2)cs1	G9a inh 22.4µM, LMNA splice mod inconclusive, ALDH1A1 block inconclusive
CCOC(=O)c1c(NC(=O)CSc2cccc[n+]2[O-])sc(C(=O)Nc2ccccc2)c1C	G9a inh 45µM, ALDH1A1 block 28µM, Sfp PPTase inh inconclusive
CN(C)CCOc1ccc2ccccc2c1	JMJD2E inh inconclusive, G9a inh 11µM, ALDH1A1 block inconclusive
COc1cc(/C=N/NC(=O)c2cccc(S(=O)(=O)N3CCCC3)c2)cc(OC)c1O	G9a inh 14.1µM (no result: miR-21 act, JMJD2E inh, LMNA splice mod, ALDH1A1 block, Sfp PPTase inh)
CCOC(=O)C1CCN(C(=O)CCNS(=O)(=O)c2ccc(C)cc2)CC1	none (no result: miR-21 act, JMJD2E inh, LMNA splice mod, ALDH1A1 block, Sfp PPTase inh)
C=CCn1c(CSCc2ccccc2)nnc1SCC(=O)N1CCN(c2ccccc2)CC1	G9a inh 25µM, ALDH1A1 block 0.79µM, Sfp PPTase inh inconclusive
Cc1ccc(Nc2nnc(SCC(=O)NC3CCCc4ccccc43)s2)cc1 (stereo not drawn)	G9a inh 79.4µM
CCC(N)(C(=O)O)c1ccc(C(=O)O)cc1 (stereo not drawn)	Sfp PPTase inh 79.4µM (no result: miR-21 act, JMJD2E inh, LMNA splice mod)
O=C(Nc1cccc(C(=O)N2CCCC2)c1)c1ccccc1Cl	ALDH1A1 block 3.98µM
COCCCn1c(=O)c2sccc2n2c(CCCC(=O)Nc3cccc(C(F)(F)F)c3)nnc12	none (no result: JMJD2E inh, LMNA splice mod, ALDH1A1 block, Sfp PPTase inh)
CC1=C(C(=O)OCc2ccccc2)C(c2ccc3ccccc3c2)NC(=O)N1CCCCCC(=O)O (stereo not drawn)	G9a inh inconclusive
c1cnc2c(OCc3cn4cccnc4n3)cccc2c1	JMJD2E inh inconclusive, G9a inh 3.2µM, ALDH1A1 block inconclusive
CCOC(=O)c1ccc(NC(=O)C2CCN(C(=O)N3CC(C)Oc4ccc(C)cc43)CC2)cc1 (stereo not drawn)	none (no result: JMJD2E inh, ALDH1A1 block, Sfp PPTase inh)
CCNC(=S)NS(=O)(=O)c1ccccc1	JMJD2E inh inconclusive, G9a inh 28µM, Sfp PPTase inh 79µM
O=C(O)c1cccc(Nc2ccc3nonc3c2[N+](=O)[O-])c1	none (no result: JMJD2E inh, LMNA splice mod, ALDH1A1 block)
COc1ccccc1CNc1ncnc2onc(-c3ccc(F)cc3)c12	none (no result: JMJD2E inh, ALDH1A1 block, Sfp PPTase inh)
CC(C)c1nnc(NC(=O)C2CCN(C(=O)Nc3ccccc3)CC2)s1	none (no result: JMJD2E inh, LMNA splice mod, ALDH1A1 block)
NC(=S)Nc1ccc2cn[nH]c2c1	none (no result: LMNA splice mod)
CC1CN(C(=S)NC(=O)c2ccc(Cl)cc2)CC(C)O1 (stereo not drawn)	G9a inh 45µM (no result: JMJD2E inh, LMNA splice mod, ALDH1A1 block)
CCCN(CCC)CCNC(=O)c1cc2c(=O)n(C)c3ccccc3c2n1C	JMJD2E inh inconclusive, G9a inh inconclusive, ALDH1A1 block inconclusive
CCCCN(C(=O)NC(=O)Nc1nc2ccc(OC)cc2s1)S(C)(=O)=O	JMJD2E inh inconclusive, G9a inh inconclusive, ALDH1A1 block inconclusive, Sfp PPTase inh 56.2µM
CCN1CCN(S(=O)(=O)c2ccc(Cl)c(C(=O)Nc3ccccc3N3CCCC3)c2)CC1	none (no result: miR-21 act, JMJD2E inh, LMNA splice mod, ALDH1A1 block, Sfp PPTase inh)
O=C(CSc1ccccc1)N1CCCC(N2CCN(c3ccc(F)cc3)CC2)C1 (stereo not drawn)	none (no result: JMJD2E inh, LMNA splice mod, ALDH1A1 block)
COc1cccc(NC(=O)C(C)(C)C)c1	G9a inh 3.2µM (no result: miR-21 act, JMJD2E inh, LMNA splice mod, ALDH1A1 block, Sfp PPTase inh)
COC(=O)CC1C(=O)NCCN1C(=O)CSc1nnnn1-c1ccc(Cl)cc1 (stereo not drawn)	none (no result: LMNA splice mod)
Cc1ccc(NCC(O)C(O)C(O)CO)cc1C (stereo not drawn)	G9a inh inconclusive
O=C1CC(C(=O)N2CCc3ccccc32)CN1c1ccc(F)cc1 (stereo not drawn)	none (no result: JMJD2E inh, LMNA splice mod, ALDH1A1 block)
O=C1CC(N2CCN(Cc3ccc4c(c3)OCO4)CC2)C(=O)N1c1cccc(Cl)c1 (stereo not drawn)	ALDH1A1 block inconclusive
Cc1ccc(C(=O)CCC(=O)NCc2ccccc2)cc1	none (no result: JMJD2E inh, LMNA splice mod, ALDH1A1 block)
